# PubChem BioAssay AID435022 (Sanford-Burnham Center for Chemical Genomics, 2010)
# About 1,100 (0.33%) of roughly 330,000 compounds were called active. Shown is part of a subset that was picked to be rich in actives. Values without a mark were called inactive. Rule as the data show it: active = inhibition above about 35%; inactive = the rest.
# Assay: inhibitors of PMA/ionomycin-induced NF-kB reporter, 697 cells, primary screen, B-cell NF-kB inhibitor project, cell-based, luminescence, uHTS (AID 435022)
# Details: 697 B-cell NF-kB luciferase reporter, 16 h, at 4 µM, stronger effect = higher value
row,SMILES,inhibition
1,CCCCCCCCCCCCn1ccc(=N)cc1,90.6% (active)
2,CCOc1ccc(C2SCC(=O)Nc3c2c(C)nn3C2CCOC(C)(C)C2)cc1 (stereo not given),24.3%
3,COC(=O)COc1cc(C)cc2oc(=O)c3c(c12)CCCC3,13.3%
4,COc1cc(-n2c(=S)[nH]c3ccc(C)cc3c2=O)c(Cl)cc1Cl,-21.6%
5,CN1C2C=C(N(C(=O)c3ccc(Cl)cc3)c3ccccc3)CC1CC2 (stereo not given),-2.33%
